Laboratory results published in the supplement of paper PMC4371806.
Whole data set: some 2,300 compounds, median “plate-normalized OD600 growth (mean of duplicates)” near 0.29, cut for the lowest 2% near 0.22. Many of the other results were omitted from the sample, so the lowest values are more common in it than they were.

Tested on: Escherichia coli BW25113
Experiment: plate-normalized OD600 growth (mean of duplicates) (OD600 (normalized)); higher = more growth (less inhibition)
Conditions: 10 µM
Experimental: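 E. coli BW25113 in LB (100 µl, 96-well, no shaking) was exposed to 10 µM of each compound from a ~30,000-member library and grown at 37°C for 24 h or 15°C for 48 h, in duplicate. Growth was read as OD600 and the duplicate ODs were normalized across screening plates to correct plate-to-plate variation. Hits were >3σ below the mean OD600 at 15°C and <2σ below the mean at 37°C.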

Compound	plate-normalized OD600 growth (temperature: 15°C, 48 h)	plate-normalized OD600 growth (temperature: 37°C, 24 h)
CCOc1ccc(-n2nc3ccc(NC(=O)COc4ccccc4C)cc3n2)cc1	0.235	0.616
CCOc1ccc(-c2[nH]nc3c2C2(C(=O)Nc4ccc(C)c(Br)c42)C(C#N)=C(N)O3)cc1 (stereo unspecified)	0.245	0.6
Cc1cc(N2CCCC2)ccc1/C=N/n1cnnc1	0.259	0.687
Cc1onc(-c2ccccc2Cl)c1C(=O)Nc1ccc(S(=O)(=O)Nc2nccs2)cc1	0.246	0.614
COc1cc(OC)c(C2C(C#N)=C(N)Oc3n[nH]c(-c4cccnc4)c32)cc1OC (stereo unspecified)	0.244	0.612
CSCCC(NC(=O)c1ccccc1)C(=O)OCC(=O)Nc1ccccc1C#N (stereo unspecified)	0.236	0.619
CSc1nc2sc(C)c(C)c2c(=O)n1-c1ccccc1	0.219	0.653
COc1ccccc1Oc1ccc(C(F)(F)F)cc1NC(=O)NC(=O)c1ccccc1F	0.265	0.619
C/C(=N/NC(=O)COc1cccc(Cl)c1)c1ccc(Cl)cc1	0.248	0.631
CCOC(=O)c1ccc(-n2nnnc2C(c2ccc(Cl)cc2Cl)N2CCOCC2)cc1 (stereo unspecified)	0.241	0.645
CC(C)CSc1ncnc2scc(-c3ccccc3)c12	0.235	0.631
O=S(=O)(c1cc(Br)c(Br)s1)N1CCCCC1	0.262	0.63
Clc1cccc(Cl)c1/C=N/Nc1nncc(-c2ccccc2)n1	0.186	0.641
CCN(CC)c1ccc(C2C(C(=O)OC3CCCCC3)=C(C)NC3=C2C(=O)CC(c2ccc(Cl)cc2)C3)cc1 (stereo unspecified)	0.238	0.614
Cc1cc(=O)n2c(-c3ccc(Cl)cc3)csc2n1	0.239	0.607
CC(=O)C1=C(Nc2ccc(C)cc2)CC(C)(O)C(C(C)=O)C1c1ccc(F)cc1 (stereo unspecified)	0.208	0.598
Cc1ccc(S(=O)(=O)N=C(Nc2ccc(O)c(Cl)c2)c2ccccc2)cc1	0.232	0.618
Cc1noc(N)c1C(N)=S	0.247	0.612
NC(N)=Nc1nc(-c2cc(Cl)sc2Cl)cs1	0.242	0.607
N#C/C(=C\c1ccc(OC(=O)c2cccc([N+](=O)[O-])c2)cc1)C(=O)c1ccccc1	0.211	0.634
Cc1nc(Nc2ccc(F)cc2)c2oc3ccccc3c2n1	0.245	0.613
Cc1ccc(N(C)C(=S)Nc2ccc3nc[nH]c(=O)c3c2)cc1C	0.237	0.625
CCC/C=N/NC(=O)c1ccc(N2CCCC2=O)cc1	0.26	0.647
CCOC(=O)C(=CNNc1ccnc2cc(Cl)ccc12)C(=O)OCC	0.26	0.616

Compound	plate-normalized OD600 growth (temperature: 15°C, 48 h)	plate-normalized OD600 growth (temperature: 37°C, 24 h)
NC(N)=NC(N)=Nc1ccccc1C(F)(F)F	0.243	0.604
Cc1oc(-c2ccccc2)cc1C(=O)N1CCN(c2ccc([N+](=O)[O-])cc2)CC1	0.265	0.667
COc1ccc(S(=O)(=O)N(Cc2ccccc2)c2ccccc2C(=O)N/N=C(\C)c2ccccc2O)cc1	0.259	0.618
Cc1cccc(-n2c(C)cc(C=Nc3ccc(Cl)cc3O)c2C)c1	0.249	0.613
Clc1cccc(CN2CCN(Cc3ccco3)CC2)c1	0.237	0.636
O=C1CC(NCc2ccco2)C(=O)N1c1ccc(OC(F)(F)Cl)cc1 (stereo unspecified)	0.268	0.642
Cc1cc2c(cc1C)CN(c1ccc(C(=O)N/N=C/c3ccccc3O)cc1)C2	0.25	0.63
COc1ccc(CNCC2COc3ccccc3O2)cc1OC (stereo unspecified)	0.26	0.638
CC(C)c1ncc(C(O)c2cccc3ccccc23)n1C (stereo unspecified)	0.249	0.63
CCCCOc1cc(C(=O)O)ccc1OC	0.261	0.64
Cc1c(Br)sc2ccc(Cl)cc12	0.247	0.612
COc1ccc(C2SCC(=O)N2CCN2CCCCC2)cc1 (stereo unspecified)	0.238	0.618
COc1c(Cl)cnc(Cl)c1C(N)=O	0.265	0.636
Cc1nn(CC(=O)NNC(=O)COc2ccc(Cl)cc2Cl)c(C)c1Br	0.235	0.607
COC(=O)C1=NN(c2ccccc2Cl)C2(S1)c1ccccc1C(C)=NN2c1ccccc1 (stereo unspecified)	0.234	0.641
COc1cc(O)ccc1/C=N/NC(=O)c1cccc([N+](=O)[O-])c1	0.248	0.614
COc1ccc(C(=O)NCC(=O)N/N=C(\C)c2cccc(N)c2)cc1OC	0.249	0.633
O=C(N/N=C/c1ccc(OC(=O)c2cccc(F)c2)cc1)C1=NNC(c2ccccc2)(c2ccccc2)C1	0.267	0.624
CCc1ccc(NC(=O)CSc2nnc3n(N)cnn23)cc1	0.238	0.609
O=C(Nc1ccc(Cl)cc1Cl)c1cnccn1	0.245	0.607
COc1cc(S(=O)(=O)N2CCN(c3c(C)cccc3C)CC2)c(OC)cc1Cl	0.253	0.617
CSc1ccc(/C=C2\N=C(c3ccccc3)N(c3ccc(C(=O)Nc4ccc(Br)cc4)cc3)C2=O)cc1	0.257	0.649
COc1ccc(Nc2nc(Cl)nc(NCCC3=CCCCC3)n2)cc1	0.257	0.602
CCCCOc1cccc(NC(=O)CCSc2nccn2C)c1	0.25	0.643

Compound	plate-normalized OD600 growth (temperature: 15°C, 48 h)	plate-normalized OD600 growth (temperature: 37°C, 24 h)
Cc1ccc(N=Cc2ccc(Sc3nc4ccccc4s3)o2)cc1	0.245	0.625
COc1ccc(-c2cc(C(F)(F)F)n3nc(C(=O)NC(C)(C)C)c(Cl)c3n2)cc1OC	0.245	0.619
COc1ccc(OC)c(NC(=O)c2ccc(N3C(=O)/C(=C/c4ccc(Cl)cc4)N=C3c3ccccc3)cc2)c1	0.216	0.634
O=C(NC1Cc2ccccc2C1)c1cncc(Br)c1	0.281	0.658
O=c1[nH]nc(-c2ccc(N3CCN(CCO)CC3)c([N+](=O)[O-])c2)c2ccccc12	0.242	0.616
CCC(=O)Nc1nc2ccc(C)cc2s1	0.246	0.603
Nc1c(C(=O)c2ccc(Br)cc2)sc2nc(-c3cccs3)cc(C(F)(F)F)c12	0.142	0.578
NC(=O)C1CCN(CCC(=O)Nc2ccccc2)CC1	0.208	0.651
N#CC1=C(N)Oc2n[nH]c(-c3cccs3)c2C12C(=O)Nc1ccc([N+](=O)[O-])cc12 (stereo unspecified)	0.265	0.618
O=C(NCCSCc1ccco1)c1ccc(Cl)cc1	0.25	0.605
COc1cc2c(cc1OC)C(C)N(S(=O)(=O)c1cn(C)c(C)n1)CC2 (stereo unspecified)	0.245	0.611
Cc1cc(NC(=NS(=O)(=O)c2ccc(Br)cc2)c2ccccc2)cc(C)c1O	0.251	0.652
O=C(COc1ccc(C(F)(F)F)cc1[N+](=O)[O-])Nc1cccc(C(F)(F)F)c1	0.264	0.633
O=C(/C=C/c1cccs1)C(C(=O)c1ccccc1)=C1SCCCCS1	0.244	0.615
N/C(=N/OC(=O)c1ccccc1)c1ccc(-c2csnn2)cc1	0.252	0.6
CC(Oc1ccccc1)C(=O)Nc1ccc(Cl)cc1 (stereo unspecified)	0.222	0.64
Cc1cc(C=Nc2ccc(Cl)c(O)c2)c(C)n1-c1ccc(Cl)cc1	0.248	0.605
CN1N=C(SCc2ccc(Cl)cc2Cl)Sc2c1cnn(C)c2=O	0.25	0.591
O=C(CC(=O)Nc1cccc(Cl)c1)N/N=C\c1ccccc1	0.246	0.616
O/N=C\c1sccc1Oc1ccccc1	0.254	0.635
N#CCC(=O)N(Cc1ccccc1F)C(=O)NC1CCCCC1	0.263	0.647
Cc1ccccc1OCC(=O)Nc1cccc(N2C(=O)c3ccccc3C2=O)c1	0.235	0.661
CCc1nc(N)c(C#N)c(-c2ccccc2)c1C	0.239	0.61
O=[N+]([O-])c1ccc(-c2ncn[nH]2)cc1	0.209	0.607

Compound	plate-normalized OD600 growth (temperature: 15°C, 48 h)	plate-normalized OD600 growth (temperature: 37°C, 24 h)
O=C(COc1ccccc1[N+](=O)[O-])Nc1ccccn1	0.24	0.619
O=C1CC2(CCCC2)C(=O)N1CCNc1nccc(C(F)(F)F)n1	0.261	0.637
CCN(CC)c1ccc(NC(=O)c2c(F)cccc2F)c(N(CC)CC)n1	0.235	0.602
O=C1C=C(Cl)CC(c2ccc(C(F)(F)F)cc2)C1 (stereo unspecified)	0.243	0.607
COc1ccc(Nc2nc(N/N=C/c3ccc(-c4cccc(C(=O)O)c4)o3)nc(Nc3ccccc3)n2)cc1	0.226	0.634
Cc1oc(CC(C)C)cc1C(=O)Nc1cccc(C(=O)O)c1	0.255	0.643
Cc1ccc(C=Nc2ccc(-c3ccc(N=Cc4ccc(C)o4)c(C)c3)cc2C)o1	0.224	0.622
Cc1ccc(NC(=O)Nc2ccc(C)c(NC(=O)Nc3ccc(C)cc3)c2)cc1	0.242	0.578
NC1=Nc2nc(Nc3ccccc3)sc2/C(=C/c2ccc(O)cc2)N1	0.248	0.628
c1ccc2c(c1)OCCCOc1ccccc1OCCCO2	0.251	0.607
Cc1cc(C)c2nc3s/c(=C\c4ccccc4C(F)(F)F)c(=O)n3c2c1	0.249	0.593
Cc1ccc(C2=Nc3ccccc3N=C(C(Cl)Cl)C2)cc1	0.25	0.629
CCOc1ccc(NC(=O)CC2S/C(=N\N=C\c3ccc(C)s3)NC2=O)cc1 (stereo unspecified)	0.222	0.624
CC(=O)Nc1ccc(NC(=O)CSc2nnc(NS(C)(=O)=O)s2)cc1	0.252	0.63
O=C(CC1CCC1)Nc1cc(Cl)ccc1Cl	0.256	0.619
CCOc1ccc(C(C)(C)C(=O)Nc2ccc(C(=O)/C=C/c3ccco3)cc2)cc1	0.266	0.639
COc1cc(Cl)c(Cl)cc1Cl	0.251	0.604
Clc1ccc2nc(N3CCOCC3)nc(-c3ccccc3)c2c1	0.251	0.61
Cc1c(NC(=O)c2ccc(N)cc2)c(=O)n(-c2ccccc2)n1C	0.248	0.629
CCN=C(NCC)SC1CC(=O)N(c2ccc(C(=O)O)cc2)C1=O (stereo unspecified)	0.246	0.617
Cc1cccc(C2(c3cccc(C)c3)CC2C(=O)Nc2ccc(C#N)cc2)c1 (stereo unspecified)	0.232	0.597
